Results on 10 molecules are retold here after PubChem BioAssay.

Structures are written as SMILES. Active and inactive are the calls of the source.

Assay [1] can be described thus: binders of probe aFSTL3 on microarray, primary screen, stem cell growth factor project, biochemical, small-molecule microarray, fluorescence 635/667 (AID 1064).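 Also: measures binding of the biotinylated anti-FSTL3 antibody to printed compounds.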 The note with it: higher = more signal.
Assay [2] is described as follows: binders from COS7 lysate, DM2A8 probe, primary screen, torsin A project, cell lysate, small-molecule microarray, fluorescence 635/667 (AID 1065). The note with it: higher = more signal, COS7 lysate expressing mutant human TOR1A.
Assay [3] in a line: binders of probe aFGF2 on microarray, primary screen, stem cell growth factor project, biochemical, small-molecule microarray, fluorescence 635/667 (AID 1067).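 Also: measures binding of biotinylated aFGF2 protein to printed compounds on slides; z-score merges feature fluorescence and signal-to-noise across triplicate slides.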 The settings on record: higher = more signal.
Assay [4] is described as follows: binders of probe aFGF10 on microarray, primary screen, stem cell growth factor project, biochemical, small-molecule microarray, fluorescence 635/667 (AID 1071).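 Also: score merges 667 nm spot intensity and signal to noise from triplicate slides.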 The settings on record: higher = more signal.
Assay [5] addresses Neurogenic locus notch homolog protein 2 (Homo sapiens) (UniProt Q04721). Kind of assay: Notch2 binders on small-molecule microarrays, primary screen, biochemical, small-molecule microarray, 635 nm fluorescence, stem cell growth factors (AID 1073). The note with it: Notch2 binding, higher = more signal.
For assay [6], the target named is Pro-neuregulin-1, membrane-bound isoform (Homo sapiens) (UniProt Q02297). Nature of the assay: NRG1 binders on small-molecule microarrays, primary screen, psychiatric disease protein project, biochemical, small-molecule microarray, fluorescence 635/667 (AID 1075).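 Also: score combines 667 nm spot fluorescence with signal to noise.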 The settings on record: NRG1 binding, 635 nm fluorescence, higher = more signal.
Assay [7] has as its system Neuregulin-1 EGF-like domain. Nature of the assay: binders of neuregulin-1 EGF-like domain, primary screen, biochemical, small-molecule microarray, 635 nm fluorescence (AID 1081).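 Also: binding of the protein to compounds printed on small-molecule microarray slides.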 The settings on record: small-molecule microarray binding, higher = more signal.
Assay [8] is described as follows: FRG1 promoter luciferase signal modulators, primary screen, FRG1 inhibition for FSHD, cell-based, C2C12 myotubes, firefly/Renilla luciferase, luminescence (AID 1084). The settings on record: higher = more signal, called active from +8 up or from −8 down.
Assay [9] is described as follows: binders of probe aFST on microarray, primary screen, stem cell growth factor project, biochemical, small-molecule microarray, fluorescence 635/667 (AID 1086).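 Also: score merges 667 nm fluorescence with signal-to-noise of each printed compound spot.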 The settings on record: higher = more signal.
The nature of assay [10]: binders of probe aHhip on microarray, primary screen, stem cell growth factor project, biochemical, small-molecule microarray, fluorescence 635/667 (AID 1087).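 Also: score merges spot fluorescence at 667nm with spot signal to noise ratio.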 The settings on record: higher = more signal.

Chain of Neurogenic locus notch homolog protein 2 (Homo sapiens) (Q04721 whole entry, looked up, canonical isoform): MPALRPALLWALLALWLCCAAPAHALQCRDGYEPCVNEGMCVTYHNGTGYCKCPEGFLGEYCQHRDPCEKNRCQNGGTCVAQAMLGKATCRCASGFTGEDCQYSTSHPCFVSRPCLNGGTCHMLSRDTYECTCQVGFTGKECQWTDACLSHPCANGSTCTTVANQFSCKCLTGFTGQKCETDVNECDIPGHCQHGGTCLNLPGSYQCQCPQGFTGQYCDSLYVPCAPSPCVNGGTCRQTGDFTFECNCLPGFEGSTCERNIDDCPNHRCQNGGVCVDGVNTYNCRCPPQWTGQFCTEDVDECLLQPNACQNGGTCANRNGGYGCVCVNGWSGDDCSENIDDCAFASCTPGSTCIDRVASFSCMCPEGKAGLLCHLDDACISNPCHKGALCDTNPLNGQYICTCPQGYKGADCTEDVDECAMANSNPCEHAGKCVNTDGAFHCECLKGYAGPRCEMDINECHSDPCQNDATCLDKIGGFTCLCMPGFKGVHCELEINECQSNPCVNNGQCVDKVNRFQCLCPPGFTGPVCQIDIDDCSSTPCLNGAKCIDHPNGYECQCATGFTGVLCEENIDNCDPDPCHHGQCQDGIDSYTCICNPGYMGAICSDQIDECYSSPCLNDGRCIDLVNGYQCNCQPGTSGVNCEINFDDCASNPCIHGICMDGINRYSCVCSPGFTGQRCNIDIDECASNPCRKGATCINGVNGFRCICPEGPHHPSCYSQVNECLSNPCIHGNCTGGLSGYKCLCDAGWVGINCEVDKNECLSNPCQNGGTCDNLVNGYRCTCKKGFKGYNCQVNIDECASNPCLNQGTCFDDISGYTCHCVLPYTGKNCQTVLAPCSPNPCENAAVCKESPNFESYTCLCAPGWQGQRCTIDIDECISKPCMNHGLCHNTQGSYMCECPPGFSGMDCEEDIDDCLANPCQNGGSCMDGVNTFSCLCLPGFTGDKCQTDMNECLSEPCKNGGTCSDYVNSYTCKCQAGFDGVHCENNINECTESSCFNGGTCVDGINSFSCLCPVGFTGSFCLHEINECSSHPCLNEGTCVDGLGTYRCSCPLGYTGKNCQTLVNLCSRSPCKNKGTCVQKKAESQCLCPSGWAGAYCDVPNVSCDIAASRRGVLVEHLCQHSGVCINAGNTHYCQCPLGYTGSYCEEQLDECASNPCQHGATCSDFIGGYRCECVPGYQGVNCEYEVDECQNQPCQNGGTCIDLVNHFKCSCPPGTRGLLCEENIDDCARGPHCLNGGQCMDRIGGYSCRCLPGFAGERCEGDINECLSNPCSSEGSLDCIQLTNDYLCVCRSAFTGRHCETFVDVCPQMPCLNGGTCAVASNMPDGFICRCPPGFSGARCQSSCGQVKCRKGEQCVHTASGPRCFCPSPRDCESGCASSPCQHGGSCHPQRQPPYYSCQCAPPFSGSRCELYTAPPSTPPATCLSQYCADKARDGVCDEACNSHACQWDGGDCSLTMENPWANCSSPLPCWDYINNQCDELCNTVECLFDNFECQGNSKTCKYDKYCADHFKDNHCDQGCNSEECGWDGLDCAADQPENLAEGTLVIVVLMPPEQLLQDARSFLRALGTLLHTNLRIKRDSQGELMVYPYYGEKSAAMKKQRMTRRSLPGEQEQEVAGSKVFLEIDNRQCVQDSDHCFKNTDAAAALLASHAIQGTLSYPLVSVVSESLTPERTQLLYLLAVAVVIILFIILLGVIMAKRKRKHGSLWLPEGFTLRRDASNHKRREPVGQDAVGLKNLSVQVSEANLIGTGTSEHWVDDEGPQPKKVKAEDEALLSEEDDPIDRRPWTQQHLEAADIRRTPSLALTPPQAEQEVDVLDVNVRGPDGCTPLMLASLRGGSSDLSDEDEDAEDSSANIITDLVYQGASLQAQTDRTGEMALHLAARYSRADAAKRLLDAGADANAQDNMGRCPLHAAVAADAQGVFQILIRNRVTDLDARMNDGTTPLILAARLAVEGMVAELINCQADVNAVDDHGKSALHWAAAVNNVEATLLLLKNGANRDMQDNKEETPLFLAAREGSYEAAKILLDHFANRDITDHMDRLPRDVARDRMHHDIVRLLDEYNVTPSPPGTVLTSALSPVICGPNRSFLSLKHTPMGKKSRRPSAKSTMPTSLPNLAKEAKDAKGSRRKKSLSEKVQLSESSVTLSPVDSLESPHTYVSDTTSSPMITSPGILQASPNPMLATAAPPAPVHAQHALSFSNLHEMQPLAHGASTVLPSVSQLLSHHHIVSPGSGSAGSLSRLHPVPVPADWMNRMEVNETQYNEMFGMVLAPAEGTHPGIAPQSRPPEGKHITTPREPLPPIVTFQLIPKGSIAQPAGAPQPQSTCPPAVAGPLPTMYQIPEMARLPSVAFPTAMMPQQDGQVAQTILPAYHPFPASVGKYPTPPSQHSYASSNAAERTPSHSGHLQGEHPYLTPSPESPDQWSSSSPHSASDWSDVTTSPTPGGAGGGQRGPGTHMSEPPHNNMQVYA
Chain of Pro-neuregulin-1, membrane-bound isoform (Homo sapiens) (Q02297 whole entry, looked up, the tested form may be a part, canonical isoform): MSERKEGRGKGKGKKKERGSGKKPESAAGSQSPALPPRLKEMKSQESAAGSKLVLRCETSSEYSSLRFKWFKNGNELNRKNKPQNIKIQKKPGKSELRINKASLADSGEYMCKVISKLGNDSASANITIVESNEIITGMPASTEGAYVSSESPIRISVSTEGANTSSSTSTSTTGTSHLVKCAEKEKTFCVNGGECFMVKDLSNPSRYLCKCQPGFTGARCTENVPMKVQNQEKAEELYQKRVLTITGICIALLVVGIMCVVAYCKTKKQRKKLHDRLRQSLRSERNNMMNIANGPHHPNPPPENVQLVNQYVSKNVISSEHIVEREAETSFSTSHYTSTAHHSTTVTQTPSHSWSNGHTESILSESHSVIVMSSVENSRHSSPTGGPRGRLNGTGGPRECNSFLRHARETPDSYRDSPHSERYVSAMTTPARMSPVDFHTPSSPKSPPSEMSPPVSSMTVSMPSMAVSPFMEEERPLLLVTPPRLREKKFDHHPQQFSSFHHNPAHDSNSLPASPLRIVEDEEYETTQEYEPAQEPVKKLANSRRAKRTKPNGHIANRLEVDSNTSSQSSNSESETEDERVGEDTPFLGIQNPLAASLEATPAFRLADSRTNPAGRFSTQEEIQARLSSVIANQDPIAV

As for `CC(=O)OC[C@H]1O[C@@H](ON=C[C@@H](C)[C@H](OCc2ccccc2)C(C)C)[C@H](OC(C)=O)[C@@H](OC(C)=O)[C@@H]1OC(C)=O`, the composite z-score in assay [1] is -0.624; in [2], 1.69; in [3], -0.0959; in assay [4], 0.372; in assay [5], 0.55; in assay [6], -0.927. Besides, the results for the composite z-score in [7], in [9] and in [10] were -1.19, 0.304 and -0.134, respectively. Further, the z-score in assay [8] was -0.703 (inactive).
For `CCOc1ccc(N2C(=O)/C(=C/C=C/c3ccccc3OC)S(=O)(=O)C2c2cccc([N+](=O)[O-])c2)cc1` (stereo not given), the composite z-score in [1] was -0.0317; in [2], 0.232; in [3] it was -0.0906; in assay [4], 0.281; in [5], 0.344; in assay [6], 0.903. The composite z-score in assay [7] is -0.142; in assay [9], 0.323; in assay [10], -0.515. In addition, the z-score in assay [8] is -1.75 (inactive).
As for `C=CCC(OC(C)=O)[C@@H]1[C@@H](N(Cc2cc3ccccc3o2)C(=O)Cc2ccc(F)cc2)c2cc(OCCCO)ccc2N1C(=O)Cc1ccc(OC)cc1` (stereo not given in full), the composite z-score in assay [1] is -0.115; in [2], 0.102; in assay [3], -0.0409; in [4], 0.351; in assay [5], -0.383; in assay [6], 0.16. Further, the composite z-score is -0.707 in assay [7], -0.0711 in assay [9] and 0.0373 in assay [10]. In [8], the z-score is -2.16 (inactive).
For `COCCOC(=O)N1C(=O)[C@@]2(c3cc(C#Cc4ccc(OC)cc4)ccc31)[C@H](C(=O)N1CCN(c3ncccn3)CC1)[C@H]1C(=O)O[C@H](c3ccccc3)[C@H](c3ccccc3)N1[C@@H]2c1ccc(OCCO)cc1`, the composite z-score was 0.367 in assay [1]; -0.473 in assay [2]; -0.006 in assay [3]; 0.3 in [4]; 1.35 in assay [5]; 0.458 in [6]. In addition, the composite z-score in [7] stood at 0.703; in [9] it was 0.383; in assay [10], 0.28. Besides, the z-score in assay [8] is 0.726 (inactive).
Consider `O=C(NN=C1C[C@@H](O)[C@@H](O)[C@@H]2[C@@H]3C(=O)N(c4ccc(F)cc4F)C(=O)[C@@H]3CC[C@@H]12)OCc1ccccc1`, for which the composite z-score was -0.105 in assay [1]; 0.361 in assay [2]; -0.0845 in [3]; 0.215 in [4]; 0.283 in [5]; 0.113 in assay [6]. Moreover, the results for the composite z-score in assay [7], in assay [9] and in assay [10] were -0.882, 0.51 and -0.0672, respectively. Further, in assay [8], the z-score was 0.228 (inactive).
For the molecule `COc1ccc(O[C@H]2C=C[C@@H](c3ccccc3)O[C@@H]2COC(=O)CCC(C)=NO[C@H](C)c2cn([C@@H]3COC[C@H]3O)nn2)cc1`, the composite z-score is -0.672 in assay [1]; 0.518 in assay [2]; -0.125 in [3]; 0.323 in assay [4]; 0.483 in [5]; 0.489 in assay [6]. Besides, the composite z-score is 0.586 in [7], 0.0701 in [9] and -0.411 in assay [10]. Besides, the z-score in assay [8] was 1.39 (inactive).
Take `O=C1[C@H]2[C@H]3[C@H](O)[C@H](O)CC(=NOCc4ccccc4)[C@H]3CC[C@H]2C(=O)N1C[C@@H]1CCCO1`: the composite z-score in [1] is -0.493; in assay [2], -0.259; in assay [3], -0.133; in assay [4] it was 0.717; in assay [5] it was 0.564; in assay [6], 0.512. The values for the composite z-score in assay [7], in [9] and in [10] were 0.792, 0.14 and -0.123, respectively. In [8], the z-score is -0.187 (inactive).
Consider `CC=CC1=C(CO)[C@H](O)[C@H]2O[C@H]2[C@H]1O`, for which the composite z-score was -0.659 in assay [1]; 0.253 in assay [2]; -0.027 in assay [3]; 0.166 in assay [4]; -0.0482 in [5]; -0.157 in assay [6]. For the same molecule, the composite z-score in assay [7] was 0.583; in assay [9] it was -0.191; in assay [10], 0.0881. In assay [8], the z-score is -0.0975 (inactive).
Turning to `CO[C@H]1COC(=O)[C@H](C)NC(=O)[C@@H](C)COC(=O)CC=C[C@@H]1C`, the composite z-score was -0.618 in [1]; 1.06 in [2]; -0.116 in assay [3]; 0.409 in [4]; -0.0804 in assay [5]; -0.194 in [6]. Further, the composite z-score is 0.547 in assay [7], 0.0356 in assay [9] and -0.434 in [10]. The z-score in assay [8] is -0.599 (inactive).
Take `O=C1C[C@@H](O)[C@@H](O)[C@@H]2[C@@H]3C(=O)N(c4ccc(F)cc4F)C(=O)[C@@H]3CC[C@@H]12`: the composite z-score in assay [1] is -0.416; in assay [2], 0.267; in assay [3], -0.122; in [4] it was 0.315; in assay [5], 0.627; in assay [6], 0.0489. Moreover, the composite z-score in assay [7] was 0.823; in assay [9], 0.153; in [10] it was 0.144. Further, the z-score in [8] was 0.25 (inactive).
